Hits are enriched below; roughly 2.2% of the tested compounds scored in any of these assays.
TMEM16A inh: blocks the mouse calcium-activated chloride channel TMEM16A. Q8BHY3. HEK293 TMEM16A/YFP iodide influx fluorescence, ionomycin. normalized B-score (activity score, 25-100; higher = stronger inhibition) at 10 µM. 310,000 compounds, 1.2% hits. AID 588511;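 active = ratio plate-corrected score three or more library SD toward inhibition, starting fluorescence score within five deviations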;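 note: score derived from kinetic fluorescence span divided by baseline fluorescence per well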
CHO-K1 Ca PAM: M1 PAM counterscreen hit in parental CHO-K1 cells. ATP EC20, Fluo-8 calcium fluorescence; 0% at ATP EC20, 100% at ATP max. activation, % at 3 µM. 360,000 compounds, 0.02% hits. AID 602247;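 active = activation above the run cutoff, the mean activation of all test compounds plus 3 SD, cut at about 40% in these data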;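 note: peak over basal fluorescence ratio in a 140 s read after ATP addition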
CHO-K1 Ca antag: counter-screen for M1 antagonists: effect in parental CHO-K1 cells; ATP-induced calcium, Fluo-8 fluorescence; 360,000 compounds, 0.6% hits; AID 602250; inhibition, % at 3 µM;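 active = inhibition above a per-plate cutoff, the plate's mean sample inhibition plus 3 SD, cut at about 24% in these data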
NTR1 agonist: NTR1 (human) agonism. AID 493036. 330,000 compounds, 0.17% hits. P30989. activation, % at 20 µM. NTR1-U2OS beta-arrestin-GFP spot imaging, agonist mode;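 active = activation at or above 40% of the spot to cytoplasm intensity ratio, with at least 20 cells analyzed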
Target sequence (P30989 whole entry, looked up): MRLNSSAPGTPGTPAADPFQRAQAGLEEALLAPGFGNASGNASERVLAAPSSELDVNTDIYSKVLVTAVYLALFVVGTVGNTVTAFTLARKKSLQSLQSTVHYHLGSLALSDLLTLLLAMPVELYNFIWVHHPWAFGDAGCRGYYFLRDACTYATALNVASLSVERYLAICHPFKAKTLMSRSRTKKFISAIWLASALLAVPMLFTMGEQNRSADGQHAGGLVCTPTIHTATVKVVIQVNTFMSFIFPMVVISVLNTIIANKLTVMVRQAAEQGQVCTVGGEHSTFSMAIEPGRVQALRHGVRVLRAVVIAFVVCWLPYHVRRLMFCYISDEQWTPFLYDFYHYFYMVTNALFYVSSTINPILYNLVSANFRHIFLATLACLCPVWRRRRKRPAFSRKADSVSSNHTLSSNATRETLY
ANO1 activ: activates or potentiates the mouse TMEM16A chloride channel. Q8BHY3. 340,000 compounds, 0.3% hits. HEK293 TMEM16A/YFP-H148Q/I152L, iodide quench fluorescence; stronger effect = lower value. B-score at 10 µM;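 active = fluorescence-ratio B-score plate-corrected deviation score at least 3 library SD below zero, with starting fluorescence score within 5 deviations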;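 note: channel opened by trigger with iodide after compound preincubation; score built on the fluorescence ratio of max minus min over baseline; more negative score means more quench and so TMEM16A activation or potentiation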
CHO-K1 Ca ag: counter-screen for M1 agonists: effect in parental CHO-K1 cells; 360,000 compounds, 0.48% hits; AID 602248; Fluo-8 calcium fluorescence; scaled to maximal ATP response, vehicle zero; activation, % at 3 µM; in the data active = activation above about 15%;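 note: untransfected CHO-K1 host cells lacking M1 receptor as counterscreen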
TMEM16A reconf: TMEM16A (mouse) chloride channel inhibition, re-confirmation; AID 652189; inhibition, % at 10 µM; HEK293 TMEM16A/YFP-H148Q, iodide quench fluorescence; ionomycin added to raise cell calcium; shares compounds with TMEM16A inh; 2,300 compounds, 39% hits;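 active = mean duplicate percent inhibition, scaled so buffer wells are 0 and the reference blocker 100, over three buffer SD above buffer mean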
HEK293 Ca mobil: alters calcium mobilization in TMEM16A HEK293 cells, counter-screen; TMEM16A/YFP HEK293, Fluo4 calcium mobilization; calcium response (% of ionomycin), % at 10 µM; 2,300 compounds, 2% hits; shares compounds with TMEM16A inh;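 active = duplicate-averaged calcium signal over 20% of the ionomycin maximum, relative to buffer baseline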;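 note: each well's signal is peak minus trough fluorescence divided by its pre-addition baseline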
YFP-HEK293 quench: acts in parental YFP-HEK293 cells lacking TMEM16A, counter-screen; shares compounds with TMEM16A inh; iodide YFP quench, ionomycin; YFP ratio F(max-min)/F0 at 10 µM; 2,300 tested, under 10 active; AID 652233;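 active = yellow fluorescent protein signal ratio exceeding the buffer control mean by over 5 SD of those controls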;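 note: ratio is mean of duplicate wells from kinetic YFP trace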
ClC-1 rat inh: blocks the rat ClC-1 voltage-dependent chloride channel. shares compounds with TMEM16A inh. CHO ClC-1-YFP, iodide influx fluorescence quench; iodide control reads 0, buffer control 100. ratio percent, % at 10 µM. 2,300 tested, under 10 active;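 active = duplicate-mean ratio percent above the mean of iodide-only control wells, which defines zero, plus 5 of their SD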;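 note: higher percent means stronger block of ClC-1 iodide influx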
Large screens that a line does not name were inactive (follow-up assays come after a bar, where shown).

Cc1cc(C(=O)CSc2nc3ccccc3[nH]2)c(C)n1C	none
CCn1c(CSc2nc3ccccc3s2)nc2ccccc21	TMEM16A inh 100 | TMEM16A reconf 43.0% | HEK293 Ca mobil inactive | YFP-HEK293 quench inactive | ClC-1 rat inh inactive
CC(C)/C=C/C(=O)N1CCC(N2CCC(C(=O)NCC3CCCO3)CC2)CC1 (stereo not given)	none (no result: TMEM16A inh, NTR1 agonist, ANO1 activ)
Cc1ccc(C2N(c3ccc(Cl)c(Cl)c3)C(=O)C3CCCN32)o1 (stereo not given)	none
O=C(Nc1ccccc1O)c1ccccc1O	TMEM16A inh 100 | TMEM16A reconf 31.5% | HEK293 Ca mobil inactive | YFP-HEK293 quench inactive | ClC-1 rat inh inactive
O=C(COc1ccc(Cl)cc1)Nc1ccc(Cc2ccncc2)cc1	TMEM16A inh 25 | TMEM16A reconf 17% | HEK293 Ca mobil inactive | YFP-HEK293 quench inactive | ClC-1 rat inh inactive
NNC(=O)c1ccc(COc2ccc3c(c2)CCC3)cc1	none
CC(=O)Nc1ccc2nc(SCC(=O)Nc3ccc(N4CCOCC4)c(Cl)c3)sc2c1	none
O=C(O)CCNS(=O)(=O)c1ccc2ccccc2c1	TMEM16A inh 100 | TMEM16A reconf inactive | HEK293 Ca mobil inactive | YFP-HEK293 quench inactive | ClC-1 rat inh inactive
CC1(C(=O)NS(=O)(=O)c2ccccc2Cl)CCN1C(=O)C/C=C/c1ccccc1 (stereo not given)	none (no result: TMEM16A inh, NTR1 agonist, ANO1 activ)
Cn1c(-n2c(CCCN3C(=O)c4ccccc4C3=O)nc3ccccc3c2=O)nc2ccccc21	none
CCCC(=O)N1CCN(c2ccc(NC(=O)c3cccs3)cc2Cl)CC1	none
O=[N+]([O-])C1C(c2ccccc2)C12c1ccccc1-c1ccccc12 (stereo not given)	none (no result: TMEM16A inh, NTR1 agonist, ANO1 activ)
CCOc1ccc(-n2c(=S)sc3c(=O)[nH]c(SCC(=O)C(C)(C)C)nc32)cc1	TMEM16A inh 100 | TMEM16A reconf 34% | HEK293 Ca mobil inactive | YFP-HEK293 quench inactive | ClC-1 rat inh inactive
CC1(C)c2cc(O)ccc2OC1N1CCOCC1 (stereo not given)	TMEM16A inh 25 | TMEM16A reconf inactive | HEK293 Ca mobil inactive | YFP-HEK293 quench inactive | ClC-1 rat inh inactive
COc1ccc(Nc2c(CCc3ccccc3)nc3nc(C)cc(C)n23)cc1	none (no result: TMEM16A inh, NTR1 agonist, ANO1 activ)
Cc1ccc(Nc2nc3nonc3[nH]c2=O)cc1C	none
O=C(Nc1ccc(Br)cc1)c1ccc(F)c(S(=O)(=O)N2CCN(c3ccccn3)CC2)c1	TMEM16A inh 25 | TMEM16A reconf inactive | HEK293 Ca mobil inactive | YFP-HEK293 quench inactive | ClC-1 rat inh inactive
Cc1cc(F)ccc1S(=O)(=O)Nc1ccccc1C(=O)Nc1ccccc1N1CCOCC1	TMEM16A inh 25 | TMEM16A reconf inactive | HEK293 Ca mobil inactive | YFP-HEK293 quench inactive | ClC-1 rat inh inactive
OCC1(Cc2ccccc2)CCN(Cc2cnc(-c3cccc4ccccc34)nc2)CC1	none
CC1=C(C(N)=O)C(c2ccncc2)n2nc(-c3ccccc3Cl)nc2N1 (stereo not given)	TMEM16A inh 100 | TMEM16A reconf inactive | HEK293 Ca mobil inactive | YFP-HEK293 quench inactive | ClC-1 rat inh inactive
CC12CCC(=O)C=C1CCC1C2C(O)CC2(C)C1CCC2(O)C(=O)COC(=O)CCC1CCCC1 (stereo not given)	none (no result: TMEM16A inh, NTR1 agonist, ANO1 activ)
CC(C)N1C(=O)NC2NC(=O)N(C(C)C)C21 (stereo not given)	none (no result: TMEM16A inh, NTR1 agonist, ANO1 activ)
O=C1/C(=C/c2ccncc2)Oc2cc(OS(=O)(=O)c3ccccc3)ccc21	none
CC(C)(C)c1ccc(C(=O)Nc2ccc(Oc3cccnc3)nc2)cc1	TMEM16A inh 100 | TMEM16A reconf 31% | HEK293 Ca mobil inactive | YFP-HEK293 quench inactive | ClC-1 rat inh inactive
O=C(COC(=O)c1cc(S(=O)(=O)N2CCCC2)ccc1O)Nc1ccccc1Br	none (no result: TMEM16A inh)
CCOc1cc(S(=O)(=O)NCCc2ccc(OC)c(OC)c2)c(OCC)cc1-n1cnnn1	TMEM16A inh 25 | TMEM16A reconf inactive | HEK293 Ca mobil inactive | YFP-HEK293 quench inactive | ClC-1 rat inh inactive
C=CCOc1ccc(C2C(C(=O)c3ccco3)=C(O)C(=O)N2CCCN(CC)CC)cc1 (stereo not given)	TMEM16A inh 25 | TMEM16A reconf inactive | HEK293 Ca mobil inactive | YFP-HEK293 quench inactive | ClC-1 rat inh inactive
COc1ccccc1N1CCN(C(c2ccc(Cl)cc2)c2nnnn2C(C)(C)C)CC1 (stereo not given)	TMEM16A inh 100 | TMEM16A reconf inactive | HEK293 Ca mobil inactive | YFP-HEK293 quench inactive | ClC-1 rat inh inactive
COc1cc(C(=O)ON=C2C(C)=CC(=O)C=C2C)cc(OC)c1OC	TMEM16A inh 100 | TMEM16A reconf inactive | HEK293 Ca mobil inactive | YFP-HEK293 quench inactive | ClC-1 rat inh inactive
CC(C)(C)n1nnnc1C(c1ccccc1)N1CCN(c2ccc(C(F)(F)F)cn2)CC1 (stereo not given)	none (no result: TMEM16A inh, NTR1 agonist, ANO1 activ)
COc1cc2c(cc1NC(=O)CCCCCN1C(=O)CCC1=O)oc1ccccc12	TMEM16A inh 25 | TMEM16A reconf inactive | HEK293 Ca mobil inactive | YFP-HEK293 quench inactive | ClC-1 rat inh inactive
CC(C)(C)c1ccc(OCc2ccc(C(=O)Nc3cccnc3)o2)cc1	TMEM16A inh 25 | TMEM16A reconf 25% | HEK293 Ca mobil inactive | YFP-HEK293 quench inactive | ClC-1 rat inh inactive
O=C(NCCCNC(=O)c1c(F)cccc1F)c1c(F)cccc1F	none
O=C1/C(=C\c2ccco2)SC(=S)N1c1ccccc1	none
COc1ccc(NC(=O)c2sc3ncn(CC(=O)N4CCN(c5ccccn5)CC4)c(=O)c3c2C)c(OC)c1	TMEM16A inh 25 | TMEM16A reconf inactive | HEK293 Ca mobil inactive | YFP-HEK293 quench inactive | ClC-1 rat inh inactive
O=C1C(SCCO)=C(SCCO)C(=O)c2ccccc21	TMEM16A inh 100 | TMEM16A reconf 40.0% | HEK293 Ca mobil inactive | YFP-HEK293 quench inactive | ClC-1 rat inh inactive
CC(=O)Nc1cc(-c2ccccc2Cl)cn2c(-c3ccc(S(C)(=O)=O)cc3)cnc12	none (no result: TMEM16A inh, NTR1 agonist, ANO1 activ)
COc1cc(OC)c(NC(=O)c2sc3ncn(CC(=O)N4CCN(c5ccccn5)CC4)c(=O)c3c2C)cc1Cl	none
COC(=O)[C@]12CCCCC=C1N(Cc1ccccc1)C(=O)[C@H](CC(=O)NCC13CC4CC(CC(C4)C1)C3)C2	none (no result: TMEM16A inh, NTR1 agonist, ANO1 activ)

Assay outcomes as filed in PubChem.
